Measured values taken from PubChem BioAssay (EPA / NIEHS).
Records with an inconclusive call do not appear. Active and inactive are the calls of the source. How the source made its calls, unless noted: active means hit-call score of the fitted dose curve at least 0.9, where 1 is the maximum; inactive means score below 0.9.

How the values were obtained:
[1] = ACEA_ER_80hr: ACEA Biosciences xCELLigence Real-Time Cell Analysis on Estrogen Receptor Agonism for Proliferation (AID 2282667; active means hit-call score of the fitted dose curve at least 0.9, where 1 is the maximum); conditions: T47D proliferation, impedance (xCELLigence), 80 h
Summary of the method: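 Cell-growth kinetics were measured by impedance in T47D cells treated continuously with compound (top 100 uM final, 1:4 steps, 8 points). Activity at 80 h was scored as signal gain over the DMSO baseline.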

[2] = ATG_CRE_CIS: Attagene CIS-FACTORIAL HepG2 Assay for human cAMP Responsive Element (CRE) binding protein 3 (AID 2282926); conditions: HepG2 CRE cis-reporter, Attagene multiplexed mRNA; actives raise or lower the signal
Summary of the method: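 Cells carrying cis-regulated reporter constructs respond through their own endogenous factors. After 24 h treatment, RNA is reverse-transcribed, amplified, labelled and sized by capillary electrophoresis; up- and down-regulation are both scored against vehicle.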

[3] = target: CCAAT/enhancer-binding protein beta (Homo sapiens) (UniProt P17676); test: ATG_C_EBP_CIS: Attagene CIS-FACTORIAL HepG2 Assay for human CCAAT/Enhancer Binding Protein (C/EBP) beta (AID 2282927); conditions: HepG2 Attagene cis-factorial transcription factor reporter; actives raise or lower the signal
CCAAT/enhancer-binding protein beta (Homo sapiens), sequence (P17676 whole entry, looked up): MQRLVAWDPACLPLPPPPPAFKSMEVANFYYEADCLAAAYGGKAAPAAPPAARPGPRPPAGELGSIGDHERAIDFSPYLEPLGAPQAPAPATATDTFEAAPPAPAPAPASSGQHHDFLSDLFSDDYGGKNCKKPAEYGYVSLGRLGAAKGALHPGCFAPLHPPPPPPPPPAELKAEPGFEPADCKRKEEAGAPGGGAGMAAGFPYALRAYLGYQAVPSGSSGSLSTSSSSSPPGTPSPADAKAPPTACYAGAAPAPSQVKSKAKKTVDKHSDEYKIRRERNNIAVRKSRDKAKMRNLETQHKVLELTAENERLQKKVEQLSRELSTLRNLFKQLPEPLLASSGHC
Summary of the method: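 Transiently transfected HepG2 (MRTU library, endogenous TF-driven promoters); 24 h dosing; total RNA → oligo(dT) RT → PCR → 6-FAM primer extension → HpaI digest → CE; fit bidirectionally vs DMSO.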

[4] = ATG_CMV_CIS: Attagene CIS-FACTORIAL HepG2 Assay for human CMV (Internal Marker) (AID 2282928); conditions: HepG2 CMV promoter reporter, transcription factor profiling; actives raise or lower the signal;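 further: endpoint acts as a background internal control marker rather than a target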
Summary of the method: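 Fluorescence intensity of RT-PCR-derived reporter fragments, resolved by capillary electrophoresis, gives the signal. HepG2 liver cells bearing transfected cis-element reporters were treated 24 h; activity in either direction was fit relative to DMSO-treated controls.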

[5] = ATG_DR4_LXR_CIS: Attagene CIS-FACTORIAL HepG2 Assay for human Liver X Receptor (LXR), DR4 submotif (AID 2282929); conditions: HepG2 Attagene DR4 cis-reporter, mRNA transcription; actives raise or lower the signal
Summary of the method: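 Endogenous factor activity at a DR4 cis-element is read as reporter mRNA in transiently transfected HepG2 cells. Exposure lasts 24 h; transcripts are amplified, fluorescently labelled and sized by capillary electrophoresis, with DMSO as baseline.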

[6] = target: Aryl hydrocarbon receptor (Homo sapiens) (UniProt P35869); test: ATG_Ahr_CIS: Attagene CIS-FACTORIAL HepG2 Assay for human Aryl Hydrocarbon Receptor (Ahr) (AID 2282930); conditions: HepG2 AhR cis-factorial reporter transcription; actives raise or lower the signal
Aryl hydrocarbon receptor (Homo sapiens), sequence (P35869 whole entry, looked up): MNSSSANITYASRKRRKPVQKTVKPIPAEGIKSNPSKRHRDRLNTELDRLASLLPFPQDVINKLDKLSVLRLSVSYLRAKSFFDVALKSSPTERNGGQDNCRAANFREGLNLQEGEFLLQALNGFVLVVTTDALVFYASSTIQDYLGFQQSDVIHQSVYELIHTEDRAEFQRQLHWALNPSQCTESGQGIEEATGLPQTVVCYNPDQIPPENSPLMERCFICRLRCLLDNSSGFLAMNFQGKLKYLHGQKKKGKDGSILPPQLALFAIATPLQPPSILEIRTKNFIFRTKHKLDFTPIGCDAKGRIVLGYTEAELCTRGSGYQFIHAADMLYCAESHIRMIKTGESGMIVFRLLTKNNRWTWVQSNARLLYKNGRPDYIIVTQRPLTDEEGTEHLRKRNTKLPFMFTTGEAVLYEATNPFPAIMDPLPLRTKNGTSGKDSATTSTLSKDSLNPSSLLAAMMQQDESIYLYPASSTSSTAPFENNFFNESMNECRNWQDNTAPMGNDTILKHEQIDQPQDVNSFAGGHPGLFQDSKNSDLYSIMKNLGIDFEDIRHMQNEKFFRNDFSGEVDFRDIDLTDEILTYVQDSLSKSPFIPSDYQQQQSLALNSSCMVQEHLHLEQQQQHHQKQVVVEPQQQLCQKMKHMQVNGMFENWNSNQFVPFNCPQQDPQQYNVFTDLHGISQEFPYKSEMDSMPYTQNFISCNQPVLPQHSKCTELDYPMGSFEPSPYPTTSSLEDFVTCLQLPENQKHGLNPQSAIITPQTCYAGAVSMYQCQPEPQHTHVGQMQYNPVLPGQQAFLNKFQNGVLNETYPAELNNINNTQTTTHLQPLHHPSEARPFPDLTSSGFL
Summary of the method: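 Read-out: reporter mRNA quantified by RT-PCR with fluorescent primer extension and capillary electrophoresis. Human HepG2 liver cells carried transfected cis-promoter reporter units and were exposed to chemical for 24 h; gain or loss fitted relative to DMSO.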

[7] = ATG_AP_1_CIS: Attagene CIS-FACTORIAL HepG2 Assay for human Activator Protein 1 (AP-1) (AID 2282931); conditions: HepG2 Attagene cis-factorial AP-1 reporter mRNA; actives raise or lower the signal
Summary of the method: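 Fluorescence of labelled PCR fragments separated by capillary electrophoresis gives reporter mRNA levels. HepG2 with transfected cis-regulated reporter units, 24 h exposure; DMSO serves as baseline for bidirectional curve fits.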

[8] = ATG_AP_2_CIS: Attagene CIS-FACTORIAL HepG2 Assay for human Activator Protein 2 (AP-2) (AID 2282932); conditions: HepG2 AP-2 cis-reporter, Attagene transcription factor profiling; actives raise or lower the signal
Summary of the method: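 Liver-derived HepG2 line, cis-reporter system measuring endogenous factors; 24 h dosing; reporter mRNA detected by fluorescent RT-PCR and capillary electrophoresis.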

[9] = ATG_BRE_CIS: Attagene CIS-FACTORIAL HepG2 Assay for human Bone Morphogenetic Protein (BMP) Response Element (BRE) (AID 2282933); conditions: HepG2 BMP response element reporter, Attagene transcription factor profiling; actives raise or lower the signal
Summary of the method: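 Multiplexed cis-reporter assay, HepG2, 24 h exposure. mRNA from reporter units quantified via RT-PCR/CE; DMSO baseline; bidirectional curve fit.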

[10] = target: Retinoic acid receptor alpha (Homo sapiens) (UniProt P10276); test: ATG_DR5_RAR_CIS: Attagene CIS-FACTORIAL HepG2 Assay for human Retinoic Acid Receptor Alpha (RARE), DR5 submotif (AID 2282934); conditions: HepG2 Attagene cis-factorial RARE DR5 reporter, mRNA; actives raise or lower the signal;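 on AC50: reporter responds to endogenous RAR alpha beta and gamma in HepG2 not RARA alone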
Retinoic acid receptor alpha (Homo sapiens), sequence (P10276 whole entry, looked up): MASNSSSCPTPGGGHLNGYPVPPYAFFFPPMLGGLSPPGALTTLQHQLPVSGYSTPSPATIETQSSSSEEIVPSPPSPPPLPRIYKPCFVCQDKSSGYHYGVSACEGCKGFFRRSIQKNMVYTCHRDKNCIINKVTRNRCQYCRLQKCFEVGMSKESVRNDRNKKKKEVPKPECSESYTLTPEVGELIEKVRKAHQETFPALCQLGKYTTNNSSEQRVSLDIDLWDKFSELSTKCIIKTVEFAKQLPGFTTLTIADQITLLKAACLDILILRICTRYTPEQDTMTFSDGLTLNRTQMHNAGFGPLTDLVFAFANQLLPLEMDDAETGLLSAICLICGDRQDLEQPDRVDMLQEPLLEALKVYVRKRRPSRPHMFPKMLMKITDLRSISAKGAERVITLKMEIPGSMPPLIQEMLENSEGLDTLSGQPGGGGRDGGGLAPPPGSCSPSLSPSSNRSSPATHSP
Summary of the method: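 Read-out: DR5-driven reporter transcript measured by RT-PCR, 6-FAM primer extension, HpaI digest and capillary electrophoresis. Human HepG2 liver cells carry transiently transfected cis-element reporter constructs; dosing lasts 24 h. Gain or loss of signal fitted against DMSO baseline.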

[11] = target: Transcription factor E2F1 (Homo sapiens) (UniProt Q01094); test: ATG_E2F_CIS: Attagene CIS-FACTORIAL HepG2 Assay for human E2F Transcription Factor 1 (AID 2282935); conditions: HepG2 Attagene cis-reporter, E2F reporter RNA transcripts; actives raise or lower the signal
Transcription factor E2F1 (Homo sapiens), sequence (Q01094 whole entry, looked up): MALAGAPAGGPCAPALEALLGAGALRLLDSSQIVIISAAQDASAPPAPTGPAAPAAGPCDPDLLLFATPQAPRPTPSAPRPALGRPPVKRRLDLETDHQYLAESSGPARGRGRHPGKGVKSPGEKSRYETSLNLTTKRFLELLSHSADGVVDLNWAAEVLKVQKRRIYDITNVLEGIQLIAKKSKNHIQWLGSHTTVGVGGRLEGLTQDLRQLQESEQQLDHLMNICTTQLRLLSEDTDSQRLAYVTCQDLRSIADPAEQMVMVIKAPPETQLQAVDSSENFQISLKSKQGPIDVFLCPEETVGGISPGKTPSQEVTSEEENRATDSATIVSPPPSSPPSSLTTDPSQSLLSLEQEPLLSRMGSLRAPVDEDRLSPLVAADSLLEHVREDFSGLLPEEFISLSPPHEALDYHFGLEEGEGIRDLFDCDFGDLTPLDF
Summary of the method: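 Liver-derived HepG2 cells expressing transfected promoter-driven reporter units received test chemical for 24 hours. Signal gains or losses were fitted bidirectionally against DMSO.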

[12] = ATG_M_61_CIS: Attagene CIS-FACTORIAL HepG2 Assay for M61 Transcription Factor (Internal Marker) (AID 2282937); conditions: HepG2 Attagene CIS-FACTORIAL M61 internal marker reporter; actives raise or lower the signal
Summary of the method: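 This endpoint serves as an internal background control within a multiplexed HepG2 cis-reporter panel. Cells are exposed for 24 h; reporter mRNA is amplified, fluorescently labelled and sized by capillary electrophoresis, with DMSO as negative control.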

[13] = ATG_EGR_CIS: Attagene CIS-FACTORIAL HepG2 Assay for human Early Growth Response 1 (EGR1) (AID 2282938); conditions: HepG2 Attagene CIS-FACTORIAL EGR reporter mRNA; actives raise or lower the signal
Summary of the method: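 HepG2, transient MRTU transfection (cis promoters), 24 h compound. RNA → RT (oligo-dT) → PCR → 6-FAM labelling → HpaI cut → CE fluorescence. Bidirectional fit, DMSO baseline.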

[14] = ATG_M_19_CIS: Attagene CIS-FACTORIAL HepG2 Assay for M19 Transcription Factor (Internal Marker) (AID 2282939); conditions: HepG2 Attagene CIS-FACTORIAL M19 internal marker reporter; actives raise or lower the signal
Summary of the method: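 Signals come from fluorescence of labelled reporter-specific PCR fragments resolved by capillary electrophoresis, following 24 h treatment of HepG2 cells transfected with cis-promoter reporter units; activity was fitted in both directions relative to DMSO.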

[15] = ATG_ERE_CIS: Attagene CIS-FACTORIAL HepG2 Assay for Estrogen Response Element (ERE) (AID 2282940); conditions: HepG2 ERE cis-reporter, Attagene RNA transcript; actives raise or lower the signal
Summary of the method: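 Fluorescence of capillary-separated, FAM-labelled reporter cDNA fragments indicates reporter mRNA levels in HepG2 cells exposed to chemicals for 24 h. Transient transfection with cis-regulated units; data fitted in both directions against DMSO.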

[16] = ATG_Ets_CIS: Attagene CIS-FACTORIAL HepG2 Assay for human Erythroblast Transformation Specific (ETS) (AID 2282941); conditions: HepG2 ETS cis-reporter transcription, actives raise or lower the signal
Summary of the method: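 Multiplexed reporter transcript profiling: HepG2, 24 h treatment, total RNA to cDNA, PCR, 6-FAM labelling, HpaI cut, capillary electrophoresis. Gain- or loss-of-signal fitted against DMSO.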

[17] = target: Hepatocyte nuclear factor 3-beta (Homo sapiens) (UniProt Q9Y261); test: ATG_FoxA2_CIS: Attagene CIS-FACTORIAL HepG2 Assay for human Forkhead box A2 (FOXA2) (AID 2282942); conditions: HepG2 cis-reporter transcription factor activity, 24 h; actives raise or lower the signal
Hepatocyte nuclear factor 3-beta (Homo sapiens), sequence (Q9Y261 whole entry, looked up): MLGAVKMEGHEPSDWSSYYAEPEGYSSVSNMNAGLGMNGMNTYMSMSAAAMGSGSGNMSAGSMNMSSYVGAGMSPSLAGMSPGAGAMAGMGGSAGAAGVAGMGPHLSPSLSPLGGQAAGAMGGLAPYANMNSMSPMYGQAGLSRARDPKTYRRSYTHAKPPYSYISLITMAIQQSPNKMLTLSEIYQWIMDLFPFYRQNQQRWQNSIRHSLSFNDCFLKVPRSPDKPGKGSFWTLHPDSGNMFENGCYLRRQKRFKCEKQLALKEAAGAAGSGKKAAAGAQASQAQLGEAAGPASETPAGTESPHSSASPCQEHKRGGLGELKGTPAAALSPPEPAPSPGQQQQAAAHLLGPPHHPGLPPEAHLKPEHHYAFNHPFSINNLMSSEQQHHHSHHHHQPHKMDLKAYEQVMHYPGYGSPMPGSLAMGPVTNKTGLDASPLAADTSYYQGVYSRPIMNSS
Summary of the method: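 Cells: HepG2, transient multiplex reporter transfection. Exposure 24 h. Detection: reporter-specific RT-PCR, fluorescent labelling, restriction digest, capillary electrophoresis. Analysis: bidirectional curve fit, DMSO as negative control.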

[18] = ATG_FoxO_CIS: Attagene CIS-FACTORIAL HepG2 Assay for human Forkhead box O (FoxO) (AID 2282943); conditions: HepG2 Attagene cis-reporter, FoxO element, mRNA; actives raise or lower the signal
Summary of the method: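 Read-out: fluorescence of 6-FAM-labelled reporter cDNA fragments resolved by capillary electrophoresis. Transiently transfected HepG2 cells were dosed for 24 h; activity fitted in both directions relative to DMSO controls.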

[19] = ATG_GATA_CIS: Attagene CIS-FACTORIAL HepG2 Assay for human GATA Binding Protein (AID 2282944); conditions: HepG2 GATA cis-element reporter, Attagene multiplex mRNA; actives raise or lower the signal
Summary of the method: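 After transfecting HepG2 cells with multiple cis-regulated reporter units, chemicals are dosed for 24 h; isolated RNA undergoes RT-PCR and fluorescent labeling before capillary electrophoresis, with activity expressed against DMSO.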

[20] = ATG_E_Box_CIS: Attagene CIS-FACTORIAL HepG2 Assay for human Enhancer Box (E-box) (AID 2282936); conditions: HepG2 E-box cis-reporter transcription, actives raise or lower the signal
Summary of the method: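 In this cell-based setup, HepG2 cells bearing transfected promoter-driven reporter units were exposed to chemicals for 24 h; reporter transcripts were amplified, 6-FAM-labelled, cut with HpaI and sized by capillary electrophoresis.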

Measured: AC50

NC(=O)C(F)(F)C(F)(F)C(F)(F)C(F)F
not listed: [20]
inactive: all other assays above

CCN(CC)c1ccc2c(c1)Oc1cc(N(CC)CC)ccc1C21OC(=O)c2ccccc21
active: [6] 7.41 µM
not listed: [11]
inactive: all other assays above

COC(=O)c1ccc(C=O)cc1
active: [6] 105 µM
not listed: [11]
inactive: all other assays above

CCOC(=O)C1CC(=O)C(=C(O)C2CC2)C(=O)C1 (stereo unspecified)
not listed: [11] | [14]
inactive: all other assays above

O=c1[nH]cccc1O
not listed: [11]
inactive: all other assays above

O=C(Cl)C(F)(F)C(F)(F)C(F)(F)C(F)(F)C(F)(F)C(F)(F)F
active: [7] 159 µM
not listed: [11]
inactive: all other assays above

CC(C)(C)C(=O)C1C(=O)c2ccccc2C1=O
active: [1] 10.4 µM | [2] 57.9 µM | [4] 30.1 µM | [6] 34.6 µM | [7] 30.3 µM | [10] 31.9 µM
not listed: [14]
inactive: all other assays above

O=C(O)CCC(F)(F)C(F)(F)C(F)(F)C(F)(F)C(F)(F)C(F)(F)C(F)(F)F
active: [7] 94.3 µM
not listed: [11] | [15]
inactive: all other assays above

Cc1cc(C)c(O)c(C(C)(C)C)c1
active: [4] 100 µM
not listed: [20]
inactive: all other assays above

O=C1C=CC(=O)N1c1ccc(Cc2ccc(N3C(=O)C=CC3=O)cc2)cc1
active: [2] 33.4 µM | [5] 22.7 µM | [9] 51.2 µM | [10] 59.4 µM | [20] 44.9 µM | [13] 21.4 µM
not listed: [11] | [14]
inactive: all other assays above

CC1=CCC(=O)O1
not listed: [11]
inactive: all other assays above

CCCCCCCCCCCC(=O)Cl
active: [5] 163 µM | [7] 82.8 µM | [10] 65.6 µM
not listed: [11] | [15]
inactive: all other assays above

CCC(=O)OC(C)c1ccccc1 (stereo unspecified)
not listed: [11] | [14]
inactive: all other assays above

CCn1c2ccccc2c2ccccc21
active: [4] 57.4 µM | [7] 164 µM | [9] 159 µM | [10] 25.8 µM
not listed: [20]
inactive: all other assays above
